Data: the supplement of paper PMC13380429

Test system: Vero E6 infected with SARS-CoV-2
Test: inhibition of SARS-CoV-2 cytopathic effect; higher = more antiviral protection, active = above 15
Conditions: 48 h

Measured: inhibition of SARS-CoV-2 cytopathic effect

CCN1CCN(C(=O)N[C@@H](C(=O)N[C@@H]2C(=O)N3[C@@H]2SC(C)(C)[C@@H]3C(=O)O)c2ccccc2)C(=O)C1=O [piperacillin]
inactive: 1 nM -0.76% | 8.33 nM 0.86% | 100 nM -1.44% | 833.33 nM -0.01% | 10000 nM 0.01%

Cc1ccc(/C=C2/C(=O)C3(C)CCC2C3(C)C)cc1 (stereo not given) [3-(4-methylbenzylidene)camphor]
inactive: 1 nM 0.22% | 8.33 nM 0.95% | 100 nM 2.26% | 833.33 nM 0.01% | 10000 nM 0.05%

C[n+]1cccc(C(=O)[O-])c1 [trigonelline]
inactive: 1 nM 5.14% | 8.33 nM 3.85% | 100 nM 1.81% | 833.33 nM 1.44% | 10000 nM 0.82%

Cc1cc(CN)cc(C)c1NC(=O)c1ccc(-c2cc(Cl)ccc2Cl)o1
active: 10000 nM 66.2%
inactive: 1 nM -1.09% | 8.33 nM 1.98% | 100 nM 3.29% | 833.33 nM -1.5%

O=C(O)c1ccc2c(c1)C(=O)N(c1cccc(Oc3ccc([N+](=O)[O-])cc3)c1)C2=O
inactive: 1 nM 1.34% | 8.33 nM 0.95% | 100 nM 0.59% | 833.33 nM 1.36% | 10000 nM -0.65%

CCC(=O)N1CCN(c2ccc(-n3c(=O)ccc4cnc5ccc(-c6cnc7ccccc7c6)cc5c43)cc2C(F)(F)F)CC1 [torin-1]
inactive: 1 nM 1.59% | 8.33 nM -1.08% | 100 nM 0.88% | 833.33 nM -0.28% | 10000 nM -0.2%

Cc1oc(=O)oc1CN1CCN(c2cc3c(cc2F)c(=O)c(C(=O)O)c2n3C(C)S2)CC1 (stereo not given) [prulifloxacin]
inactive: 1 nM 0.31% | 8.33 nM -0.69% | 100 nM -3.24% | 833.33 nM -1.97% | 10000 nM -3.69%

C[C@@H](CN1CC(=O)NC(=O)C1)N1CC(=O)NC(=O)C1 [dexrazoxane]
inactive: 1 nM 1.89% | 8.33 nM 2.78% | 100 nM 2.19% | 833.33 nM 3.16% | 10000 nM -1.81%

CO[C@@H]1[C@@H](O[C@@H]2O[C@H](C)[C@@H](O[C@H]3C[C@@](C)(O)[C@@H](OC(=O)CC(C)C)[C@H](C)O3)[C@H](N(C)C)[C@H]2O)[C@@H](CC=O)C[C@@H](C)[C@@H](O)/C=C/C=C/C[C@@H](C)OC(=O)C[C@H]1OC(C)=O [josamycin]
inactive: 1 nM 2.65% | 8.33 nM 0.07% | 100 nM -2.91% | 833.33 nM -1.73% | 10000 nM -7.02%

NC(=O)NC1NC(=O)NC1=O (stereo not given) [allantoin]
inactive: 1 nM -0.84% | 8.33 nM -1.51% | 100 nM -2.49% | 833.33 nM -1.11% | 10000 nM 1.18%

O=C(Nc1ccccc1F)N[C@H]1N=C(c2ccccc2)c2ccccc2NC1=O
inactive: 1 nM 0.66% | 8.33 nM 0.41% | 100 nM -0.15% | 833.33 nM -1.67% | 10000 nM -0.49%

S=C(NC1CCCCC1)N1CCC(c2cnc[nH]2)CC1 [thioperamide]
inactive: 1 nM 1.24% | 8.33 nM 1.61% | 100 nM -0.03% | 833.33 nM 0.28% | 10000 nM -2.39%

CC(C)Cc1ccc([C@@H](C)C(=O)NS(C)(=O)=O)cc1 [reparixin]
inactive: 1 nM 2.11% | 8.33 nM 3.05% | 100 nM 3.66% | 833.33 nM 0.65% | 10000 nM 4.19%

Nc1n[nH]c2nc3ccccc3nc12 [CDK1-5-inhibitor]
inactive: 1 nM 0.56% | 8.33 nM 0.41% | 100 nM 0.84% | 833.33 nM 0.94% | 10000 nM -3.33%

CCC1(c2ccccc2)C(=O)NCNC1=O [primidone]
inactive: 1 nM 0.5% | 8.33 nM -0.36% | 100 nM -1.1% | 833.33 nM 0.53% | 10000 nM 1.81%

CC(=O)Oc1cc(C(F)(F)F)ccc1C(=O)O [triflusal]
inactive: 1 nM -0.9% | 8.33 nM -0.53% | 100 nM -1.38% | 833.33 nM 0.3% | 10000 nM 4.74%

Cc1ncc(CSSCc2cnc(C)c(O)c2CO)c(CO)c1O [pyritinol]
inactive: 1 nM -0.56% | 8.33 nM 1.16% | 100 nM 2.92% | 833.33 nM 1.42% | 10000 nM 0.94%

CN(C)NC(=O)CCC(=O)O [daminozide]
inactive: 1 nM -0.2% | 8.33 nM 2.15% | 100 nM 0.35% | 833.33 nM 0.11% | 10000 nM 1.18%

CC(C)[C@@H](C)/C=C/[C@@H](C)[C@H]1CC[C@H]2/C(=C/C=C3\C[C@@H](O)CC[C@@H]3C)CCC[C@]12C [dihydrotachysterol]
inactive: 1 nM -0.76% | 8.33 nM 0.52% | 100 nM -1.39% | 833.33 nM -0.26% | 10000 nM -0.14%

CCOC(=O)c1ncn2c1[C@@H]1CCCN1C(=O)c1cc(OC)ccc1-2
inactive: 1 nM -0.88% | 8.33 nM 0.22% | 100 nM 0.35% | 833.33 nM -0.77% | 10000 nM 0.55%

NC(=O)c1cccc(-c2cccc(OC(=O)NC3CCCCC3)c2)c1
inactive: 1 nM 1.14% | 8.33 nM 3.25% | 100 nM 1.96% | 833.33 nM 1.41% | 10000 nM 1.6%

O=C(O)CCC/C=C\C[C@@H]1[C@@H](/C=C/[C@@H](O)COc2cccc(Cl)c2)[C@H](O)C[C@@H]1O (racemic) [cloprostenol-(+/-)]
inactive: 1 nM -2.05% | 8.33 nM 0.95% | 100 nM 2.48% | 833.33 nM 5.03% | 10000 nM 0.05%

Nc1nc(Cl)nc2c1ncn2[C@@H]1O[C@H](CO)[C@@H](O)[C@H]1O [2-chloroadenosine]
inactive: 1 nM 1.66% | 8.33 nM 0.54% | 100 nM -0.34% | 833.33 nM -0.32% | 10000 nM -2.2%

O=C1C(=O)N(Cc2ccc(Cl)c(Cl)c2)c2ccccc21 [apoptosis-activator-II]
inactive: 1 nM 1.74% | 8.33 nM -0.59% | 100 nM -1.07% | 833.33 nM -3.55% | 10000 nM -3.11%

Cc1cccc(C)c1NC(=O)CN1CCCC1=O [nefiracetam]
inactive: 1 nM -0.7% | 8.33 nM 0.26% | 100 nM -2.77% | 833.33 nM 1.22% | 10000 nM -6.8%

Nc1cccc2c(=O)[nH][nH]c(=O)c12 [monosodium-alpha-luminol]
inactive: 1 nM -0.8% | 8.33 nM 0.14% | 100 nM -1.27% | 833.33 nM -0.92% | 10000 nM 2.06%

CN(C)CCCN1c2ccccc2Sc2ccc(Cl)cc21 [chlorpromazine]
inactive: 1 nM -0.39% | 8.33 nM 2.71% | 100 nM 1.5% | 833.33 nM 2.32% | 10000 nM 7.04%

c1ccc(CNc2ncnc3[nH]cnc23)cc1 [6-benzylaminopurine]
inactive: 1 nM 0.87% | 8.33 nM 0.37% | 100 nM -1.53% | 833.33 nM -1.37% | 10000 nM -1.09%

COC(=O)Nc1nc2cc(C(=O)c3cccs3)ccc2[nH]1 [nocodazole]
inactive: 1 nM 2.2% | 8.33 nM 3.05% | 100 nM 0.53% | 833.33 nM 1.99% | 10000 nM -1.47%

CC(C)c1nc(CN(C)C(=O)N[C@H](C(=O)N[C@@H](Cc2ccccc2)C[C@H](O)[C@H](Cc2ccccc2)NC(=O)OCc2cncs2)C(C)C)cs1 [ritonavir]
inactive: 1 nM 0.04% | 8.33 nM 0.25% | 100 nM -0.08% | 833.33 nM 3.37% | 10000 nM 0.85%

N[C@]1(C(=O)O)CC[C@@H](C(=O)O)C1
inactive: 1 nM 1.21% | 8.33 nM 2.87% | 100 nM 0.81% | 833.33 nM 1.58% | 10000 nM 1.7%

Cc1nc(-c2ccc(OCC(C)C)c(C#N)c2)sc1C(=O)O [febuxostat]
inactive: 1 nM -0.9% | 8.33 nM -0.46% | 100 nM -0.43% | 833.33 nM 2.99% | 10000 nM 1.58%

COc1cc(N)c(Cl)cc1C(=O)OCCCN1CCCCC1
inactive: 1 nM 3.12% | 8.33 nM -0.29% | 100 nM 3.25% | 833.33 nM 4.22% | 10000 nM 1.72%

CC(=O)/N=c1/[nH]c(C)c(-c2ccc(Cl)c(S(=O)(=O)NCCO)c2)s1
inactive: 1 nM 0.03% | 8.33 nM -0.02% | 100 nM 1.03% | 833.33 nM 1.81% | 10000 nM 2.47%

COc1cc2nc(N3CCN(C(=O)c4ccco4)CC3)nc(N)c2cc1OC [prazosin]
inactive: 1 nM 0.79% | 8.33 nM -8.02% | 100 nM -0.93% | 833.33 nM -1.57% | 10000 nM 1.13%

C=CC(=O)Nc1ccc2ncnc(Nc3cccc(Br)c3)c2c1
inactive: 1 nM -0.46% | 8.33 nM -1.31% | 100 nM -13.7% | 833.33 nM -13.8% | 10000 nM -13.2%

CCOc1ccc(-c2nc(-c3cccc4c3CCC4NCCO)no2)cc1OCC (stereo not given)
inactive: 1 nM -0.52% | 8.33 nM 0.67% | 100 nM 1.13% | 833.33 nM 0.77% | 10000 nM 5.33%

CCCn1c(=O)[nH]c(=O)c2nc[nH]c21 [enprofylline]
inactive: 1 nM 0.79% | 8.33 nM 0.93% | 100 nM 1.89% | 833.33 nM 1.3% | 10000 nM 4.03%

C[C@@H]1CC[C@@]2(OC1)O[C@H]1C[C@H]3[C@@H]4CC=C5C[C@@H](O)CC[C@]5(C)[C@H]4CC[C@]3(C)[C@H]1[C@@H]2C [diosgenin]
inactive: 1 nM -0.61% | 8.33 nM -0.09% | 100 nM 0.12% | 833.33 nM -2.38% | 10000 nM -1.29%
